Screening results deposited in PubChem by National Center for Advancing Translational Sciences (NCATS).
Most compounds without a hit are left out; they make up all but 1.2% or so of the library.
GLS inhibitor = inhibitors of human glutaminase (GLS) | O94925 | GLS enzymatic activity, qHTS titration | Potency, µM (top dose mostly 45.5 µM), without a hit: at the top dose activity change, negative = inhibition, hits mostly inhibitors | hit rate 0.21% among 410,000 | AID 624170
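Compounds were pin-transferred onto hKGA, after which L-glutamine (1 mM solution) and a detection mix of glutamate oxidase, HRP and Amplex Red were added. Initial and 30 min RT fluorescence reads were collected.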
TrxR1 substrate = substrates of rat thioredoxin reductase 1 | O89049 | purified TrxR1 substrate turnover, NADPH consumption readout | Potency, µM (top dose mostly 114 µM), without a hit: at the highest dose activity change, negative = substrate turnover | hit rate 0.01% among 390,000; also: nearly all actives have a fitted effect of over 50% in size
Target sequence (O89049 whole entry, looked up): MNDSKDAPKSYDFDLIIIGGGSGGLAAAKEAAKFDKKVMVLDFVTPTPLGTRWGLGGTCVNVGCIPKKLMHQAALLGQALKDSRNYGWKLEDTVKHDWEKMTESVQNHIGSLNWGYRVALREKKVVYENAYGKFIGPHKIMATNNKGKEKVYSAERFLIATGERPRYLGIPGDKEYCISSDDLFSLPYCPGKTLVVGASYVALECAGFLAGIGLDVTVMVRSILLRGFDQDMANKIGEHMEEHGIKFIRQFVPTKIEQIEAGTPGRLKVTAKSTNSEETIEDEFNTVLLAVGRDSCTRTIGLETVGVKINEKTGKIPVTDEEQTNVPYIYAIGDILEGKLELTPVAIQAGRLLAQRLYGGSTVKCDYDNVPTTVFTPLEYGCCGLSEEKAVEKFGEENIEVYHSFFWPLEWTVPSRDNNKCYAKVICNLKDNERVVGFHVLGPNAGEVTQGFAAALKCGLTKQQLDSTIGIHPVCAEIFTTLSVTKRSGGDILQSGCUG
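Rat TrxR1, dispensed at 90 nM, was prereduced with 400 uM NADPH (final) for 5 min at ~22 deg C, then incubated with compound 15 min before 400 uM selenite. A first-read NADPH fluorescence drop versus no-compound background flagged substrates.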
mIDH1 inhibitor = inhibitors of human mutant IDH1 R132H; IDH1-R132H enzyme, NADPH consumption, diaphorase/resazurin fluorescence; O75874; hit rate 0.093% among 390,000; Potency, µM (top dose mostly 76.6 µM), inactives show at the highest dose activity change, negative = inhibition, most hits filed as inhibitors; also: nearly all actives have a fitted effect of over 65% in size
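IDH1-R132H (0.5 ug/mL) preincubated 30 min with compound, then NADPH (0.016 mM) and alpha-KG (2 mM) added; 80 min at RT, pH 7.5. Remaining NADPH coupled via diaphorase/resazurin to fluorescence (540/590 nm); concentration-response curves normalized to no-enzyme control.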
rTrxR1 inhibitor = inhibitors of rat thioredoxin reductase 1; recombinant rTrxR1, NADPH fluorescence consumption, selenite substrate; hit rate 1% among 390,000; O89049; Potency, µM (titrated, usually from 114 µM), for inactives: top-dose activity change, negative = inhibition, hits mostly inhibitors; also: nearly all actives have a fitted effect of over 65% in size
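Rat TrxR1 (90 nM in the dispensed reagent) was pre-reduced with 400 uM NADPH for 5 min at room temperature, then incubated with compound for 15 min. After 400 uM selenite was added, NADPH fluorescence (Ex 340/Em 450 nm) was followed for 8 min.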
* hit, by the source's call; u = inconclusive; x = no result given; [ ] = dose if it differs, or a comment. Calls follow the shape of the dose curve; as a rule, active = well fitted curve in the direction sought with a large enough effect; inconclusive = small, poorly fitted or top-dose-only effect, or another doubt; inactive = no such curve, though single readings can be large; an effect the other way counts as inactive or inconclusive. % is scaled to controls: 0 for no effect and ±100 for the full control effect; potency is read from the fitted curve at half-maximal effect.

SMILES	GLS inhibitor	TrxR1 substrate	mIDH1 inhibitor	rTrxR1 inhibitor
C[C@H]1NCc2cc(-c3ccc4c(=O)c(C(=O)O)cn(C5CC5)c4c3OC(F)F)ccc21	12.6µM*	x	x	x
CCOC(=O)C=C(C(=O)OCC)C(=O)OCC	32.1%	8.8%	15.1%	3.55µM*
COc1ccc(C2C=C3CNS(=O)(=O)C3CC2OC(=O)c2ccc(Cl)cc2)cc1 (stereo not drawn)	x	-4.5%	x	10.4%
Cc1ccc(NC2=C(Cl)C(=O)OC2NC(=O)c2ccccc2)cc1 (stereo not drawn)	3.2%	-3.9%	-0.1%	-2.0%
CCn1c2ccccc2c2cc(/C=N/n3cn[nH]c3=S)ccc21	-13.6%	-2.3%	0.7%	u
Cn1c(CCNC(=O)c2ccco2)nc2cc(NC(=O)COc3ccc(Cl)cc3)ccc21	-2.8%	-0.9%	-2.7%	1.7%
CCCc1nc([N+](=O)[O-])c(S(=O)(=O)c2ccccc2)n1CC(C)C	7.6%	-3.0%	2.1%	2.82µM*
O=[N+]([O-])c1cc(Cl)c2cccnc2c1O	34.4%	-8.8%[57.1 µM]	4.4%	-6.5%[57.1 µM]
Cn1cnc(S(=O)(=O)N2CCC(C(=O)Nc3ccc(Cl)c(C(F)(F)F)c3)CC2)c1	8.0%	-2.3%[57.1 µM]	6.2%	8.8%[57.1 µM]
OCCNc1ncnc2c1sc1nc(N3CCOCC3)c3c(c12)CCC3	-13.7%	36.0%	12.2%	8.1%[57.1 µM]
O=S(=O)(c1ccc2c(c1)CCC2)N1CCNCC1	0.4%	10.8%	6.5%	7.0%
COc1cc(/C=C/C(=O)c2ccc([N+](=O)[O-])o2)ccc1O	-1.3%	-0.8%	3.2%	7.94µM*
Cc1oc(-c2ccccc2)nc1CS(=O)CC(=O)N1CCc2ccccc2C1 (stereo not drawn)	3.3%	3.3%	20.4%	20µM*
CCc1ccc2occ(CC(=O)Nc3c(C(=O)Nc4ccc(C)cc4)oc4ccccc34)c2c1	1.2%	9.4%	-8.5%	89.1µM*
CSc1nnc(N2C(=O)C(O)=C(C(=O)c3ccco3)C2c2ccccc2)s1 (stereo not drawn)	-3.7%	-13.6%	11.6%	u
CCCNC(=O)CS(=O)Cc1nc(-c2ccccc2C)oc1C (stereo not drawn)	-0.9%	1.6%[57.1 µM]	12.6%	u
O=C(Cc1ccc(Cl)cc1)NC1CC(=O)N(c2ccc3c(c2)OCCO3)C1 (stereo not drawn)	0.6%	3.7%[57.1 µM]	11.3%	10.1%[57.1 µM]
CCCN1C(=O)S/C(=C\c2ccc(N3CCOCC3)o2)C1=O	-20.6%	-6.2%[57.1 µM]	10.8%	7.94µM*
Cc1ccc(SCc2[nH]nc3c2C2(CCSCC2)C(C#N)=C(N)O3)cc1	28.6%	2.0%	-18.6%	1.0%
Cc1cc(N(C)C)cc(C)c1/C=C/c1cc[n+](C)c2ccccc12	x	11.7%	x	9.6%
Cc1cccc(NC(=O)N2CCC(N3CCN(Cc4ccccc4)C(=O)C3=O)CC2)c1C	2.6%	-5.7%[57.1 µM]	-9.0%	4.7%[57.1 µM]
CC(NC(=O)/C(C#N)=C/c1ccc([N+](=O)[O-])o1)c1ccccc1 (stereo not drawn)	-2.6%	-7.8%	-24.5%	7.94µM*
O=C(O)C(Cc1ccccc1)n1cccc1 (stereo not drawn)	12.6µM*	7.1%[57.1 µM]	13.1%	4.7%[57.1 µM]
CSc1nnc(N2C(=O)C(O)=C(C(=O)c3ccco3)C2c2ccccc2F)s1 (stereo not drawn)	12.5%	-7.7%	16.9%	7.94µM*
CCOc1ccc(-c2nnc(SCC(=O)Nc3cc(C)ccc3OC)o2)cc1	0.7%	-1.1%	6.6%	28.2µM*
SMILES	GLS inhibitor	TrxR1 substrate	mIDH1 inhibitor	rTrxR1 inhibitor
Cc1ccn2c(NC(C)(C)C)c(-c3cccs3)nc2c1	6.31µM*	35.7%[57.1 µM]	2.8%	17.3%[57.1 µM]
CC/C=C\C/C=C\C/C=C\CCCCCCCC(=O)O	22.4µM*	3.2%	10.7%	u
COC(=O)CN1C(=O)S/C(=C/c2ccc(N3CCCCC3)o2)C1=O	-23.5%	-15.0%	10.1%	3.55µM*
O=C(c1ccc(Br)cc1)C(CN1CCOCC1)c1ccccc1 (stereo not drawn)	-4.7%	15.7%[57.1 µM]	8.2%	u
O=C(Nc1ccc(NC(=O)c2ccco2)nc1)c1cccc(F)c1	1.3%	-1.7%	-11.4%	-2.0%
CSc1ccc(CCNC(=O)Cn2c(C)c3cnn(-c4ccccc4)c(=O)c3c2C)cc1	-2.6%	0.5%	14.6%	9.8%
Oc1ccccc1C(Nc1nccs1)c1ccc2cccnc2c1O (stereo not drawn)	15.8µM*	-2.0%	-1.3%	u
Cc1ccc(NC(=O)COC(=O)CC2CCCC2)cc1F	-3.9%	0.9%[11.4 µM]	10.4%	-11.3%[11.4 µM]
C=CC(=O)N1C/C(=C/c2ccc(F)cc2)C(=O)/C(=C\c2ccc(F)cc2)C1	10µM*	-8.4%	-9.8%	25.1µM*
CCc1ccc(-c2nc(CS(=O)CC(=O)O)c(C)o2)cc1 (stereo not drawn)	16.1%	-12.2%	-1.5%	3.55µM*
CC(C)C[C@H](N)c1nnc(S(=O)(=O)Cc2cccc(F)c2)o1	8.5%	10.6%[57.1 µM]	9.4%	0.631µM*
COc1ccc(CCN2C(=S)NC3CC2(C)Oc2ccc([N+](=O)[O-])cc23)cc1OC (stereo not drawn)	10µM*	-5.1%	1.6%	0.2%
COc1ccc(C(c2c(N)[nH]c(=S)[nH]c2=O)c2c(N)[nH]c(=S)[nH]c2=O)cc1	11.2µM*	-2.9%	-7.0%	u
CN(C)CCOc1ccccc1Cc1ccccc1 (tested in a mixture with another compound)	17.3%	x	x	x
O=C(O)CN1C(=O)/C(=C/c2ccc(N3CCCCC3)o2)SC1=S	11.2µM*	5.3%	10.4µM*	28.2µM*
O=C(Nc1ccc(NC(=O)c2ccccc2F)cn1)c1ccco1	-6.9%	-3.1%[57.1 µM]	5.2%	14.1µM*
CCCCC(F)(F)[C@@]1(O)CC[C@H]2[C@H](CC(=O)[C@@H]2CCCCCCC(=O)O)O1	-11.3%	x	x	x
O=c1oc(-c2ccc(O)c(O)c2)cc2cccc(O)c12	u	9.2%	-3.0%	9.7%
CC(C)OC(=O)c1nn2c(C(F)(F)F)cc(-c3ccc(Br)o3)nc2c1Br	4.4%	4.9%	-2.4%	25.1µM*
CC(=O)NC(=O)NC1OC(=O)C(Cl)=C1Cl (stereo not drawn)	2.1%	-2.2%	5.1%	1.58µM*
Cc1cccn2c(=O)c3cc(C(=O)NCc4ccccc4)c(=N)n(CCOCCO)c3nc12	-14.1%	931.3%	-6.5%	261.1%
CCOc1ccc(CN2C(=O)c3ccccc3Sc3ccc(C(=O)NCc4ccc5c(c4)OCO5)cc32)cc1	7.8%	9.9%	12.9%	21.0%
N#CC1=C(N)C(C#N)(C#N)C(c2cccnc2)C2CN(C(=O)OCc3ccccc3)CC=C12 (stereo not drawn)	-6.6%	2.2%	52.1µM*	u
O=C(Nc1ccccc1)c1cc(C2CCCCN2S(=O)(=O)c2ccccc2)on1 (stereo not drawn)	0.8%	x	x	x
Cc1cccc(C)c1NS(=O)(=O)c1ccc(NS(=O)(=O)c2ccc3c(c2)OCCO3)cc1	8.4%	-0.6%	u	6.6%
Cc1cc(Cl)ccc1OCCCC(=O)N1CCN(C(=O)c2ccco2)CC1	1.6%	-1.4%[57.1 µM]	-3.1%	28.2µM*
COc1cc(/C=C(\C#N)C(=O)Nc2cccc(C(=O)O)c2)ccc1OCc1ccc(F)cc1	-5.5%	-3.4%[57.1 µM]	-9.0%	-7.1%[57.1 µM]
